The whole screen tested about 52,000 compounds, of which about 4,300 (8.3%) were called active. No stated cut-off is given here; in the data, active means survival mostly below about 52% (no sharp cut-off); inactive means mostly above about 56%. The entries come from a sample that favours actives as a whole.
What follows are compounds tested on DeltatarO mutant (assay: S. aureus survival, RN4220 and DeltatarO strains – OD600, teichoic acid synthesis inhibitors, primary screen (AID 463173)). Conditions: S. aureus RN4220 wild type/DeltatarO growth, OD600, 18 h, stronger effect = lower value, screened at 18.75 µg/mL (by protocol).

Row | SMILES | survival
1 | CCn1c(=O)c2cc(C(=O)N(CCN(C)C)Cc3ccccc3)sc2c2ccccc21 | 77% (inactive)
2 | CC(=O)c1ccc(NC(=O)CSc2cn(CC(=O)N3CCCCC3)c3ccccc23)cc1 | 63% (inactive)
3 | Cc1cc(C)cc(OCc2ccc(C(=O)Nc3ccccc3F)o2)c1 | 45% (inactive)
4 | CN(C)c1cccc(C(=O)Nc2ccc(-c3nc4ccccc4s3)cc2)c1 | 106% (inactive)
5 | Cc1ccc(S(=O)(=O)c2nnn3c2nc(NCCc2ccccc2)c2sccc23)cc1 | 65% (inactive)
6 | CNC(=O)COc1ccc(NC(=O)c2ccc(-c3nn(C)c(=O)c4ccccc34)cc2)cc1 | 75% (inactive)
7 | N#Cc1c(N)nc(SCc2ccccc2)c(C#N)c1-c1cccs1 | 49% (inactive)
8 | CC(=O)Nc1ccc(C2Sc3ccccc3NC3=C2C(=O)c2ccccc23)cc1 (stereo unspecified) | 116% (inactive)
9 | Cc1ccc(Cn2c(C(=O)O)c(CNCc3ccc(C)o3)c3ccc(C)cc32)cc1 | 52% (inactive)
10 | CC(C)(C)C1CCc2c(sc(NC(=O)c3noc4c3CCCC4)c2C#N)C1 (stereo unspecified) | 53% (inactive)
11 | COc1ccc(NC(=O)CSc2nc(-c3ccccc3)cc(-c3cc(OC)c(OC)c(OC)c3)c2C#N)c(OC)c1 | 54% (inactive)
12 | COc1ccc(-c2nnc3n2N(C(C)=O)C(c2ccc(Cl)c(Cl)c2)=C(C(C)=O)S3)cc1 | 20% (active)
13 | Cc1ccc(NC(=O)CC2Nc3ccccc3NC2=O)cc1C (stereo unspecified) | 58% (inactive)
14 | CCCN1C(=O)CC(C(=O)OC)=C1C | 81% (inactive)
15 | Cc1cccc(C(=O)NCCc2nc3ccccc3n2Cc2ccc(Cl)cc2)c1 | 79% (inactive)
16 | CCOC(=O)c1cnc2ccc(OC)cc2c1NCCc1ccccc1 | -2% (active)
17 | CCOC(=O)c1c(NC(=O)COc2cc(C)ccc2C(C)C)sc(C)c1C | 63% (inactive)
18 | Cc1ccccc1NC(=O)Cn1nc(-c2ccc(F)cc2)c2cnc3ccccc3c21 | 25% (active)
19 | CCCNC(=O)C1CCC(Cn2c(=O)c3sccc3n(CC(=O)N3CCCC3)c2=O)CC1 (stereo unspecified) | 67% (inactive)
20 | Cc1ccc(-c2onc(C)c2C)cc1S(=O)(=O)NCc1ccco1 | 87% (inactive)
21 | COc1cc(CNC(=O)C2CCCCN2S(=O)(=O)c2ccc(F)cc2)cc(OC)c1OC (stereo unspecified) | 83% (inactive)
22 | NC(=O)CN1C(=O)C2(SCC(=O)N2c2cccc(F)c2)c2ccccc21 (stereo unspecified) | 78% (inactive)
23 | COc1ccc2c(c1)CC(C(=O)NCCN1CCN(c3ccccc3F)CC1)CO2 (stereo unspecified) | 47% (active)

Row | SMILES | survival
24 | Cc1ccc(S(=O)(=O)NCCc2nnc3ccc(SCc4ccc(F)cc4)nn23)cc1 | 112% (inactive)
25 | O=S1(=O)CCC(N2C(=S)SC3CS(=O)(=O)CC32)C1 (stereo unspecified) | 96% (inactive)
26 | CC(C)C(=O)Nc1nnc2n1CCS2 | 101% (inactive)
27 | CCOc1ccc(-n2c(=O)c3c4c(sc3n(CC(=O)NC(C)CC)c2=O)CCCCC4)cc1 (stereo unspecified) | 98% (inactive)
28 | COC(=O)C(NC(=O)CCc1c(C)nc2c(-c3ccccc3)c(C)nn2c1C)C(C)C (stereo unspecified) | 109% (inactive)
29 | CCc1ccc(-n2c(SCC(=O)NC(C)CC)nc3n[nH]c(C)c3c2=N)cc1 (stereo unspecified) | 122% (inactive)
30 | CC(=O)N1c2ccccc2C(C)(c2ccc(C)cc2)CC1(C)C (stereo unspecified) | -4% (active)
31 | CSc1ccc(-c2nc3cc(C)ccn3c2Nc2ccc(C)cc2)cc1 | 95% (inactive)
32 | O=C(O)c1cccc(NC2SC(=O)N(c3ccccc3)C2=O)c1 (stereo unspecified) | 107% (inactive)
33 | CCCCc1ccc(NC(=O)CSc2nc(=O)[nH]c3c2CCCC3)cc1 | 74% (inactive)
34 | CC1CCCN(S(=O)(=O)c2ccc(NC(=O)c3nc(SC(C)C)ncc3Cl)cc2)C1 (stereo unspecified) | 44% (active)
35 | COc1ccccc1CNC(=O)CC(c1ccc(OC)c(OC)c1)N1Cc2ccccc2C1=O (stereo unspecified) | 83% (inactive)
36 | CCCN(CCC)c1nn2c(=O)c(C(=O)NCc3cccc(OC)c3)cnc2s1 | 84% (inactive)
37 | Cc1ccc2sc(N(Cc3cccnc3)C(=O)CCS(=O)(=O)c3ccccc3)nc2c1C | 6% (active)
38 | CCCOc1cccc(C(=O)NCc2cccnc2)c1 | 81% (inactive)
39 | COc1ccc(C)cc1NC(=O)C1CCC(CNS(=O)(=O)c2ccc3c(c2)CCCC(=O)N3)CC1 (stereo unspecified) | 67% (inactive)
40 | CCOC(=O)c1c(C)oc2nc(C)nc(NCC3CCN(Cc4ccc(F)cc4)CC3)c12 | 102% (inactive)
41 | CC(=O)Nc1ccc(NS(=O)(=O)c2cc(Br)cc3c2N(C(=O)C2CC2)CC3)cc1 | 74% (inactive)
42 | Cc1ccc(-c2cc(C(=O)N3CCN(S(=O)(=O)c4ccc(Br)s4)CC3)[nH]n2)c(C)c1 | 70% (inactive)
43 | Cc1ccsc1CCN1C(=O)N(c2ccccc2)C(=O)C1CC(=O)Nc1ccc(F)cc1 (stereo unspecified) | 114% (inactive)
44 | COCCNC(=S)N1CCC(NC(=O)Nc2ccc(F)cc2)CC1 | 91% (inactive)
45 | COc1ccc(NC(=O)CCNS(=O)(=O)c2cccc3nonc23)c(OC)c1 | 50% (active)
46 | CCOc1ccc(-n2cc(-c3ccccc3)c3c(NCc4ccc(F)cc4)ncnc32)cc1 | 95% (inactive)

Row | SMILES | survival
47 | O=c1cc(-c2ccccc2)n2c(SCc3cccc([N+](=O)[O-])c3)nnc2[nH]1 | 69% (inactive)
48 | O=C(COc1ccccc1F)Nc1ccc(Cl)c(-c2nc3ccccc3[nH]2)c1 | 33% (active)
49 | CCc1nc2ccccc2n1CCO | 77% (inactive)
50 | Cc1ccc(NC(=O)c2cc(S(=O)(=O)NC3CCCCC3)ccc2F)cc1Cl | -5% (active)
51 | CSc1ccc(CCNC(=O)Cn2ncc3c(=O)oc4ccc(C)cc4c32)cc1 | 89% (inactive)
52 | CCOC(=O)c1nc(Nc2ccc(C(=O)OCC(C)C)cc2)c2ccccc2n1 | 61% (inactive)
53 | Cc1ccc(Cn2c(SCC(=O)C(C)(C)C)nc3ccsc3c2=O)cc1 | 77% (inactive)
54 | NC(=O)c1ccccc1NS(=O)(=O)c1ccccc1 | 97% (inactive)
55 | CCc1nnc(NC(=O)c2nc(S(=O)(=O)Cc3ccc(C)cc3)ncc2Cl)s1 | 42% (active)
56 | O=c1oc(-c2cccc3ncccc23)nn1Cc1ccccc1F | 102% (inactive)
57 | Cc1nc(-c2ccc(S(=O)(=O)N3CCN(c4cccc(Cl)c4)CC3)cc2)co1 | 91% (inactive)
58 | CCCn1c2ccccc2c2cnn(CC(=O)N3CCC(C)CC3)c(=O)c21 | 76% (inactive)
59 | CCOc1ccccc1NC(=O)COc1ccc(S(=O)(=O)NC2CCCCC2)cc1 | 48% (active)
60 | Cc1cc(C)c(NC(=O)Cn2c(=O)n(Cc3ccc(C(=O)NCc4ccco4)cc3)c(=O)c3sccc32)c(C)c1 | 173% (inactive)
61 | COc1ccccc1-c1nc(SCC(=O)c2ccc(Cl)cc2)n[nH]1 | 175% (inactive)
62 | COc1ccc(Cl)cc1NC(=O)CCn1c(=O)c2cccn2c2ccccc21 | 42% (active)
63 | CCc1ccc(C2c3c(oc4ccc(F)cc4c3=O)C(=O)N2CCc2ccc(OC)cc2)cc1 (stereo unspecified) | 94% (inactive)
64 | N#Cc1cc2nc3c(nc2cc1C#N)-c1cccc2cccc-3c12 | 85% (inactive)
65 | CCOC(=O)c1cnc2c(C)cc(C)cc2c1Nc1ccc(OCc2ccccc2)cc1 | 17% (active)
66 | O=C(Nc1ccccc1)c1ccc(S(=O)(=O)N2CCCC2)cc1 | 94% (inactive)
67 | On1ccc2c(Br)cncc21 | 94% (inactive)
68 | CCc1ccc(-c2cc(C)no2)cc1S(=O)(=O)N1CCN(c2cccc(Cl)c2)CC1 | 89% (inactive)
69 | CC(C)c1ccc(OCC(=O)N(Cc2cccs2)C2CCS(=O)(=O)C2)cc1 (stereo unspecified) | 51% (active)

Row | SMILES | survival
70 | Cc1ccc(NC(=O)CSc2nc3ccccc3c3nc(CCn4cncc4C)nn23)c(C)c1 | 75% (inactive)
71 | CCCc1nc2ccccc2n1CC(O)COc1ccc(C(=O)OC)cc1 (stereo unspecified) | 64% (inactive)
72 | COc1ccc(OCC(=O)N(Cc2cccs2)c2ccc(OC)cc2)cc1 | 66% (inactive)
73 | Cc1ccc(-n2nc(C(=O)N(C)c3ccccc3Cl)c3c4ccccc4n(C)c3c2=O)cc1 | 88% (inactive)
74 | COc1ccccc1C(=O)NC1(C(F)(F)F)NC(=O)N(CCc2ccccc2)C1=O (stereo unspecified) | 73% (inactive)
75 | O=C(CSc1nccn1Cc1ccccc1)NCc1ccccc1Cl | 92% (inactive)
76 | CCOc1ccc(C(=O)Nc2cccc(C(=O)OCc3cc(=O)n4nc(C5CC5)sc4n3)c2)cc1 | 83% (inactive)
77 | COc1ccc(CNC(=O)CCC2N=C3c4ccccc4N=C(SCc4cccc(F)c4)N3C2=O)cc1 (stereo unspecified) | 117% (inactive)
78 | O=C(c1cccn2c(=O)c3cc(Cl)ccc3nc12)N1CCN(c2ccccc2F)CC1 | 76% (inactive)
79 | CC1CCC(N2CC(=O)N(C3CCCCC3)C(c3ccc(F)cc3)C2=O)CC1 (stereo unspecified) | 82% (inactive)
80 | Cc1cccc(CN2C(=O)c3ccccc3Sc3ccc(C(=O)NCCCN4CCOCC4)cc32)c1 | 37% (active)
81 | O=c1[nH]c2ccc(NCc3ccccc3F)cc2[nH]1 | 94% (inactive)
82 | COc1ccc(N2CCN(C(=O)CS(=O)(=O)c3cccc4nsnc34)CC2)cc1 | 107% (inactive)
83 | COc1ccc(CCNC(=O)Cn2c(=O)n(-c3ccc(C)c(C)c3)c(=O)c3c(C)c(C)sc32)cc1OC | 64% (inactive)
84 | COc1ccc(NC(=O)CCn2c(-c3ccc(F)cc3)cc(C(C)=O)c2C)c(OC)c1 | 124% (inactive)
85 | CCOC(=O)c1cnc2cc(Cl)c(OC)cc2c1Nc1ccc(Br)cc1C | 102% (inactive)
86 | CCSc1nnc(C2CCCN(CC(=O)Nc3nc(C)cs3)C2)n1C (stereo unspecified) | 91% (inactive)
87 | COc1ccccc1NC(=O)CSc1oc(-c2ccccc2)nc1S(=O)(=O)c1ccc(C)cc1 | 158% (inactive)
88 | CCOC(=O)c1c(NC(=O)CSc2cn(CCNC(=O)c3ccc(OCC)cc3)c3ccccc23)sc2c1CCC2 | 91% (inactive)
89 | Cc1nc2c(C(=O)NCCc3ccc(Cl)cc3)cnn2c(C)c1Cc1c(F)cccc1Cl | 75% (inactive)
90 | CS(=O)(=O)c1oc(-c2ccc(F)cc2)nc1S(=O)(=O)c1ccc(Cl)cc1 | -5% (active)
91 | CCOC(=O)c1[nH]c(C)c(CCC(=O)Nc2cc(Cl)ccc2C)c1C | 73% (inactive)

Source: PubChem BioAssay AID463173 (ICCB-Longwood Screening Facility, Harvard Medical School, 2010)
